For 13 molecules, growth results are on record in PubChem BioAssay (NCI).

Some test systems named below: HCT-15 colon; HT29 colon; SNB-75 CNS; SNB-19 CNS; U251 CNS; PC-3 prostate; SK-MEL-5 melanoma; UACC-62 melanoma; SK-MEL-28 melanoma.
Common to all, as to assay: NCI-60 one-dose screen, 48 h (100 = growth as untreated, 0 = no growth, -100 = all killed)
What all share (conditions): 10 µM unless noted

The structures appear in SMILES notation. This is part of a sample that, as a whole, favours compounds with a hit. Of some 83,000 tested, about 20% had one in any assay.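 Assay: single dose, 48 h. Readout: percent growth (0 = no net growth; negative = cell death). Active: <10.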 Unmarked numbers belong to inactive results. Active and inactive are the calls of the source.

With `Cc1ccc2c(c1)c1nc3cc(C)c(C)cc3nc1n2CCN(C)C`, the growth in the assay with HCT-15 colon is 3.18% (active); with HT29 colon it was 19%; in the assay with SNB-75 CNS it was 23.9%; with SNB-19 CNS, 17.1%; in the assay on U251 CNS, 23.7%; with PC-3 prostate, 25%. The growth in the assay on SK-MEL-5 melanoma was 15.4%; with UACC-62 melanoma, 12.3%; with SK-MEL-28 melanoma it was 17.2%.

In the case of `COc1cc(-c2cc(-c3nc4cc(Cl)c(Cl)cc4[nH]3)[nH]n2)cc(OC)c1OC`, the growth with HCT-15 colon is 52%; in the assay with HT29 colon, 72.6%; in the assay with SNB-75 CNS it was 70.4%; with SNB-19 CNS, 78.1%; with U251 CNS, 75.7%; with PC-3 prostate it was 5.57% (active). The growth was 19.6% in the assay on SK-MEL-5 melanoma, 24.1% with UACC-62 melanoma and 47.6% with SK-MEL-28 melanoma.

Turning to `Cn1c(/C(C#N)=C/c2ccc3ccccc3c2)cc2ccccc21`, the growth is 5.67% (active) in the assay with HCT-15 colon; 21.8% in the assay with HT29 colon; 15.3% in the assay with SNB-75 CNS; 23.9% in the assay on SNB-19 CNS; 34.1% in the assay with U251 CNS; 28.8% in the assay with PC-3 prostate. Besides, the growth was -26.7% (active) with SK-MEL-5 melanoma, 18.7% in the assay on UACC-62 melanoma and 63.4% in the assay with SK-MEL-28 melanoma.

Take `NC1=NN(c2ccccc2)C(=O)/C1=C/c1ccc(Cl)cc1`: the growth with HCT-15 colon is 99.4%; with HT29 colon, 102%; in the assay on SNB-75 CNS it was 105%; in the assay on SNB-19 CNS it was 96.9%; in the assay with U251 CNS it was 98.1%; with PC-3 prostate it was 82.8%. Besides, the values for the growth with SK-MEL-5 melanoma, in the assay on UACC-62 melanoma and in the assay on SK-MEL-28 melanoma were 101%, 81.2% and 95%, respectively.

As for `O=c1c(CNc2ccc(S(=O)(=O)Nc3ncccn3)cc2)coc2ccccc12`, the growth in the assay on HCT-15 colon was 84.5%; in the assay on HT29 colon it was 110%; in the assay on SNB-75 CNS, 79.4%; in the assay on SNB-19 CNS, 94.2%; in the assay with U251 CNS, 93.3%; with PC-3 prostate, 92.2%. The growth in the assay on SK-MEL-5 melanoma is 95.9%; with UACC-62 melanoma, 89.8%; with SK-MEL-28 melanoma it was 119%.

Consider `N=C(N)c1ccc(-c2ccc(-c3cc(F)cc(F)c3)o2)nc1`, for which the growth was 77.4% in the assay with HCT-15 colon; 26.2% with HT29 colon; 72.1% in the assay with SNB-75 CNS; 93.2% in the assay on SNB-19 CNS; 85.9% with U251 CNS; 82.4% in the assay on PC-3 prostate. The growth in the assay with SK-MEL-5 melanoma is 88.7%; in the assay on UACC-62 melanoma, 96.3%; in the assay on SK-MEL-28 melanoma it was 98.7%.

In the case of `CN1CCN(c2ccc3nc(-c4[nH]ncc4Nc4ncnc5[nH]ccc45)[nH]c3c2)CC1`, the growth is 4.21% (active) in the assay with HCT-15 colon; 7.01% (active) in the assay with HT29 colon; -52.7% (active) with SNB-75 CNS; 2.27% (active) in the assay with SNB-19 CNS; 7.05% (active) in the assay with U251 CNS; 11.7% in the assay with PC-3 prostate. The growth with SK-MEL-5 melanoma was -13% (active); in the assay with UACC-62 melanoma, 1.28% (active); with SK-MEL-28 melanoma, -11.3% (active).

In the case of `O=C(/C=C/c1cccc2ccccc12)Nc1ncc(Cc2ccccc2)s1`, the growth in the assay on HCT-15 colon was 12.2%; with HT29 colon, 14.1%; with SNB-75 CNS, -17.2% (active); with SNB-19 CNS it was 9.85% (active); with U251 CNS, 1.44% (active); with PC-3 prostate, 30.3%. Further, the growth was 10.6% in the assay on SK-MEL-5 melanoma, 15.9% in the assay on UACC-62 melanoma and 44.1% with SK-MEL-28 melanoma.

As to `Cc1ccc(-c2nc([P+](c3ccccc3)(c3ccccc3)c3ccccc3)c(N3C[C@H]4C[C@H](C3)c3cccc(=O)n3C4)o2)cc1`, the growth was 86.8% in the assay on HCT-15 colon; 92.3% in the assay with HT29 colon; 74.6% in the assay with SNB-75 CNS; 64.1% in the assay with SNB-19 CNS; 58.8% in the assay with U251 CNS; 82.7% in the assay on PC-3 prostate. Also, the growth is 68% with SK-MEL-5 melanoma, 54.5% in the assay on UACC-62 melanoma and 62% in the assay on SK-MEL-28 melanoma.

Turning to `COc1ccc2c(c1)C/C(=C\c1cc(-c3cc(OC)c(OC)c(OC)c3)n[nH]1)C2=O`, the growth was 91.1% in the assay with HCT-15 colon; 89.3% with HT29 colon; 78.4% in the assay on SNB-75 CNS; 91.9% with SNB-19 CNS; 92.3% in the assay with U251 CNS; 56% with PC-3 prostate. Moreover, the values for the growth with SK-MEL-5 melanoma, in the assay with UACC-62 melanoma and in the assay on SK-MEL-28 melanoma were 75.5%, 88.1% and 99.3%, respectively.

Take `COc1cc2nc(Cl)nc(Nc3cccc(C(=O)/C=C/c4ccc(Cl)cc4)c3)c2cc1OC`: the growth was 2.93% (active) in the assay on HCT-15 colon; 19.6% in the assay on HT29 colon; 81.3% in the assay on SNB-75 CNS; 54.6% with SNB-19 CNS; 50.7% with U251 CNS; 56% in the assay on PC-3 prostate. The growth in the assay on SK-MEL-5 melanoma is 83.9%; in the assay with UACC-62 melanoma, 62.8%; in the assay on SK-MEL-28 melanoma it was 74.2%.

On to `COc1cc(C(=O)/C=C/c2cc(-c3ccc4c(c3)OCO4)n[nH]2)cc(OC)c1OC`, for which the growth in the assay with HCT-15 colon is 19.6%; with HT29 colon, 3.4% (active); in the assay on SNB-75 CNS, 26.7%; in the assay with SNB-19 CNS, 33.2%; with U251 CNS, 5.54% (active); in the assay with PC-3 prostate, 6.51% (active). Further, the growth was 63% in the assay on SK-MEL-5 melanoma, 55.7% with UACC-62 melanoma and 76.2% in the assay with SK-MEL-28 melanoma.

As for `COc1ccc(NC(=O)c2ccoc2COc2ccccc2)cc1`, the growth was 89% in the assay with HCT-15 colon; 107% with HT29 colon; 87.2% with SNB-75 CNS; 89.6% in the assay with SNB-19 CNS; 96.1% in the assay with U251 CNS; 91.3% in the assay with PC-3 prostate. Besides, the growth with SK-MEL-5 melanoma is 100%; in the assay on UACC-62 melanoma, 82.7%; with SK-MEL-28 melanoma it was 94.6%.
